These results are taken from PubChem BioAssay (EPA / NIEHS).

The source made the active and inactive calls. How the source made its calls: active means hit-call score of the fitted dose curve at least 0.9, where 1 is the maximum; inactive means score below 0.9.

For orientation: AC50 means the concentration at which the activity in the assay is half-maximal.

Assay [1] is described as follows: ATG_GLI_CIS: Attagene CIS-FACTORIAL HepG2 Assay for human Zinc Finger Protein GLI1 (AID 2282945). Particulars: HepG2, Attagene cis-factorial reporter mRNA, GLI element; actives raise or lower the signal. In a few lines:
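Bidirectional curve fits relative to DMSO, using reporter mRNA levels from RT-PCR plus capillary electrophoresis. Cells were HepG2 transiently carrying cis-regulated reporter constructs, harvested 24 h after dosing.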

Assay [2] addresses Bile acid receptor (Homo sapiens) (UniProt Q96RI1). The assay is described as follows: ATG_IR1_CIS: Attagene CIS-FACTORIAL HepG2 Assay for human Nuclear Receptor Subfamily 1 Group H Member 4 (NR1H4), IR1 submotif (AID 2282946). The settings on record: IR1 reporter transcription, actives raise or lower the signal. The essentials: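 HepG2 cells transiently transfected with multiplexed cis-element reporter units read endogenous transcription factor activity. After 24 h compound exposure, reporter mRNA was quantified by RT-PCR, fluorescent labelling, HpaI digestion and capillary electrophoresis; bidirectional fitting versus DMSO baseline.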

A short description of assay [3]: ATG_GRE_CIS: Attagene CIS-FACTORIAL HepG2 Assay for human Glucocorticoid Response Elements (GRE) (AID 2282947). Particulars: HepG2 GRE cis-reporter, Attagene multiplex mRNA; actives raise or lower the signal. In a few lines:
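Multiplexed cis-reporter mRNA induction, HepG2, 24 h post-dose. RT-PCR, FAM-labelled, HpaI-digested amplicons by CE. Bidirectional fit vs DMSO.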

A short description of assay [4]: ATG_ISRE_CIS: Attagene CIS-FACTORIAL HepG2 Assay for human Interferon Regulatory Factor 1 (IRF1) binding to an Interferon-Stimulated Response Element (ISRE) (AID 2282948). Particulars: HepG2 ISRE cis-reporter (Attagene), mRNA transcription readout; actives raise or lower the signal. The essentials: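 Signal reflects induction or loss of ISRE-linked reporter mRNA in transiently transfected HepG2 cells after a 24 h treatment, detected by fluorescent RT-PCR fragments on capillary electrophoresis and normalised to DMSO.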

Assay [5] is described as follows: ATG_M_32_CIS: Attagene CIS-FACTORIAL HepG2 Assay for M32 Transcription Factor (Internal Marker) (AID 2282949).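 Further: background control marker of the multiplexed CIS panel rather than a real target.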 The settings on record: HepG2 Attagene cis-factorial M32 reporter, mRNA; actives raise or lower the signal. In a few lines: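 Transient MRTU transfection of HepG2; 24 h compound treatment; TriZol RNA, oligo(dT) RT, reporter PCR, 6-FAM primer extension, HpaI cut, CE. Gain/loss of signal vs DMSO.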

A short description of assay [6]: ATG_M_06_CIS: Attagene CIS-FACTORIAL HepG2 Assay for M06 Transcription Factor (Internal Marker) (AID 2282950). Particulars: HepG2 Attagene CIS-FACTORIAL M06 internal marker reporter; actives raise or lower the signal. In a few lines:
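Cells (HepG2, transiently carrying cis-driven reporter units) receive chemical for 24 h before RNA isolation. Reporter cDNA is PCR-amplified, FAM-labelled by primer extension, HpaI-digested and sized on a capillary analyser.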

Assay [7] deals with Hepatocyte nuclear factor 6 (Homo sapiens) (UniProt Q9UBC0). In words: ATG_HNF6_CIS: Attagene CIS-FACTORIAL HepG2 Assay for human Hepatocyte Nuclear Factor 6 (HNF6) (AID 2282952). Particulars: HepG2 Attagene cis-factorial HNF6 reporter transcription; actives raise or lower the signal. In a few lines:
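Readout: fluorescent reporter-transcript fragments resolved by capillary electrophoresis after RT-PCR, reflecting endogenous factor activity in transfected HepG2. Exposure 24 h. Gain or loss of signal fitted bidirectionally against DMSO.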

The target of assay [8] is Heat shock factor protein 1 (Homo sapiens) (UniProt Q00613). The assay is described as follows: ATG_HSE_CIS: Attagene CIS-FACTORIAL HepG2 Assay for human Heat Shock Transcription Factor 1 (HSE) (AID 2282953). Particulars: HepG2 HSE cis-reporter, Attagene RNA transcription; actives raise or lower the signal. The essentials:
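Liver-derived HepG2 cells carry transiently introduced multiple reporter units governed by cis promoters. Reporter RNA measured 24 h post-dose through reverse transcription, PCR amplification, fluorescent labelling and capillary electrophoresis, normalised to DMSO.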

The nature of assay [9]: ATG_MRE_CIS: Attagene CIS-FACTORIAL HepG2 Assay for human Metal Responsive Element (MRE) (AID 2282954). Particulars: HepG2 MRE cis-reporter transcription, Attagene multiplex; actives raise or lower the signal. The essentials: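 Multiplexed cis-reporter assay in human HepG2 liver cells, 24 h incubation with test chemical. Reporter transcripts measured by RT-PCR and capillary electrophoresis; values from bidirectional curve fitting versus DMSO.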

Assay [10] is described as follows: ATG_PBREM_CIS: Attagene CIS-FACTORIAL HepG2 Assay for human Phenobarbital-responsive Enhancer Module (PBREM) (AID 2282955). Particulars: HepG2 PBREM cis-reporter, Attagene multiplexed transcription; actives raise or lower the signal. In a few lines:
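HepG2 cells transiently transfected with multiple cis-regulated reporter transcription units; endogenous factor activity at the PBREM element measured as reporter mRNA 24 h after dosing, via RT-PCR and capillary electrophoresis of fluorescent fragments; bidirectional fitting versus DMSO.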

Assay [11] has as its target Paired box protein Pax-6 (Homo sapiens) (UniProt P26367). In words: ATG_Pax6_CIS: Attagene CIS-FACTORIAL HepG2 Assay for human Paired Box 6 (PAX6) (AID 2282956). Particulars: HepG2 CIS-FACTORIAL PAX6 reporter transcription, RNA readout; actives raise or lower the signal. In a few lines:
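Values derive from bidirectional curve fitting of reporter mRNA signal relative to DMSO. HepG2 cells bearing transfected cis-regulated MRTUs were exposed for 24 h; transcripts were read by RT-PCR and capillary electrophoresis.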

Assay [12] in a line: ATG_PXRE_CIS: Attagene CIS-FACTORIAL HepG2 Assay for human Pregnane X Receptor Element (PXRE) (AID 2282957). Particulars: HepG2 Attagene CIS-FACTORIAL PXRE reporter, mRNA; actives raise or lower the signal. In a few lines: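 Read-out: fluorescence of reporter-specific RT-PCR products resolved by capillary electrophoresis, fitted bidirectionally relative to DMSO. Human HepG2 liver cells carried transfected cis-promoter reporter units and were exposed to chemicals for 24 h.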

Assay [13] can be described thus: ATG_PPRE_CIS: Attagene CIS-FACTORIAL HepG2 Assay for human Peroxisome Proliferator-activated Response Element (PPRE) (AID 2282958). The settings on record: HepG2 PPRE cis-element reporter, Attagene transcription factor profiling; actives raise or lower the signal. In a few lines:
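HepG2 cells transiently transfected with multiplexed cis-element reporter units measure endogenous transcription factor activity. After 24 h compound exposure, reporter mRNA is quantified by RT-PCR, 6-FAM labeling, HpaI digestion and capillary electrophoresis; bidirectional fits are made against DMSO baseline.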

Assay [14] is described as follows: ATG_RORE_CIS: Attagene CIS-FACTORIAL HepG2 Assay for human RAR-related Orphan Receptor Element (RORE) (AID 2282959). Particulars: HepG2 Attagene cis-factorial RORE reporter, mRNA; actives raise or lower the signal. The essentials:
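HepG2 cells transiently transfected with multiple cis-element reporter transcription units, exposed to chemical for 24 h. Reporter mRNA quantified by RT-PCR, 6-FAM primer-extension labeling, HpaI digestion and capillary electrophoresis; bidirectional fit versus DMSO baseline.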

Assay [15] can be described thus: ATG_Sox_CIS: Attagene CIS-FACTORIAL HepG2 Assay for human SRY-box transcription factor (SOX) (AID 2282960). The settings on record: HepG2 Attagene cis-factorial SOX reporter, mRNA; actives raise or lower the signal. In a few lines:
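HepG2 cells transiently transfected with cis-element-driven multiple reporter transcription units, dosed 24 h; reporter mRNA measured by RT-PCR, FAM labelling, HpaI digestion and capillary electrophoresis. Bidirectional fit versus DMSO baseline.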

In assay [16] the target is Transcription factor Sp1 (Homo sapiens) (UniProt P08047). The assay is described as follows: ATG_Sp1_CIS: Attagene CIS-FACTORIAL HepG2 Assay for human Specificity Protein 1 (Sp1) (AID 2282961). The settings on record: HepG2 Sp1 cis-reporter transcription, actives raise or lower the signal. The essentials:
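HepG2 cells transiently transfected with multiple reporter transcription units driven by cis-regulatory elements; Sp1-responsive reporter mRNA measured 24 h after dosing by RT-PCR and capillary electrophoresis fluorescence, fitted bidirectionally against DMSO baseline.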

Assay [17] is described as follows: ATG_SREBP_CIS: Attagene CIS-FACTORIAL HepG2 Assay for human Sterol Regulatory Element Binding (SREBP) (AID 2282962). The settings on record: HepG2 Attagene cis-factorial SREBP reporter, mRNA; actives raise or lower the signal. In a few lines:
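Values derive from bidirectional curve fitting with DMSO as baseline. The underlying measurement is reporter mRNA from cis-element-regulated units in transiently transfected HepG2, quantified by RT-PCR and capillary electrophoresis after 24 h exposure.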

The target of assay [18] is Signal transducer and activator of transcription 3 (Homo sapiens) (UniProt P40763). The assay is described as follows: ATG_STAT3_CIS: Attagene CIS-FACTORIAL HepG2 Assay for human Signal Transducer and Activator of Transcription 3 (STAT3) (AID 2282963). The settings on record: HepG2, Attagene cis-factorial STAT3 reporter transcription; actives raise or lower the signal. The essentials:
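Cis-factorial format: endogenous transcription factors in HepG2 drive transfected reporter units. After 24 h treatment, reporter RNA was reverse-transcribed, amplified, FAM-labelled and HpaI-digested before CE analysis; activity scored in both directions against DMSO.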

Assay [19] is described as follows: ATG_TA_CIS: Attagene CIS-FACTORIAL HepG2 Assay for human TA Basal Promoter (AID 2282964). The settings on record: HepG2 Attagene CIS-factorial TA basal promoter reporter; actives raise or lower the signal. The essentials: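 Background internal-marker endpoint from a 52-component HepG2 cis-reporter panel. Cells treated 24 h; reporter transcripts quantified via RT-PCR and CE fluorescence against DMSO baseline.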

Assay [20] has as its target Hypoxia-inducible factor 1-alpha (Homo sapiens) (UniProt Q16665). In words: ATG_HIF1a_CIS: Attagene CIS-FACTORIAL HepG2 Assay for human Hypoxia Inducible Factor 1 (HIF1A) (AID 2282951). Particulars: HepG2 Attagene cis-factorial HIF1a reporter transcription; actives raise or lower the signal. The essentials: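 HepG2 cells transiently transfected with multiplexed cis-promoter reporter units; reporter mRNA read 24 h after dosing by RT-PCR, 6-FAM primer-extension labelling, HpaI digestion and capillary electrophoresis. Bidirectional fit versus DMSO baseline.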

Chain of Heat shock factor protein 1 (Homo sapiens) (Q00613 whole entry, looked up): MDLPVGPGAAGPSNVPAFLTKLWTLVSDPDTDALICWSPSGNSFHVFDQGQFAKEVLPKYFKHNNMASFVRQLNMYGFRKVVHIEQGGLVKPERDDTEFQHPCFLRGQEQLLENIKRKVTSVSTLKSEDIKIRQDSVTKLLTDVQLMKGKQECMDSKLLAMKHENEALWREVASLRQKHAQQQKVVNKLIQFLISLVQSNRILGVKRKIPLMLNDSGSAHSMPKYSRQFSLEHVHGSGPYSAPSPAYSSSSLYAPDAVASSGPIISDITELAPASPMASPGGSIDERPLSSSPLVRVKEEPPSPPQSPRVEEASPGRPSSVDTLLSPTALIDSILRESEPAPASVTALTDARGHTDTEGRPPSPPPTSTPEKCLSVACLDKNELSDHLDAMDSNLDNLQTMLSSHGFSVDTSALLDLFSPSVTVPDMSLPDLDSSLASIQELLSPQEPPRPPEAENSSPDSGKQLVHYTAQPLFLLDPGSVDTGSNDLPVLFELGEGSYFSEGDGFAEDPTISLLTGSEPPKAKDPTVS
Chain of Bile acid receptor (Homo sapiens) (Q96RI1 whole entry, looked up): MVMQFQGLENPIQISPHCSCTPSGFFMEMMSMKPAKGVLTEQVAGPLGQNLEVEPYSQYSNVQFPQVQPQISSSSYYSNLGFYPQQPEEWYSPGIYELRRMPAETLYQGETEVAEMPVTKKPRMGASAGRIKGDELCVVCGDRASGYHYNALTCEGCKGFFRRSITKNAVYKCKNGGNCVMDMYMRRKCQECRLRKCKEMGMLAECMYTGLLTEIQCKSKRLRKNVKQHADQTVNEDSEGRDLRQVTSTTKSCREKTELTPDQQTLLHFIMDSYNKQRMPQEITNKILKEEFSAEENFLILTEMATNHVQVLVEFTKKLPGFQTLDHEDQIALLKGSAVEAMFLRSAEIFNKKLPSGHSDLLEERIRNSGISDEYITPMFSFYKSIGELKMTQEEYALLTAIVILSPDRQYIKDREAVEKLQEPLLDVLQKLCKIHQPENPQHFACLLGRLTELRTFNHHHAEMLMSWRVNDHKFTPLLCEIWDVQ
Chain of Transcription factor Sp1 (Homo sapiens) (P08047 whole entry, looked up): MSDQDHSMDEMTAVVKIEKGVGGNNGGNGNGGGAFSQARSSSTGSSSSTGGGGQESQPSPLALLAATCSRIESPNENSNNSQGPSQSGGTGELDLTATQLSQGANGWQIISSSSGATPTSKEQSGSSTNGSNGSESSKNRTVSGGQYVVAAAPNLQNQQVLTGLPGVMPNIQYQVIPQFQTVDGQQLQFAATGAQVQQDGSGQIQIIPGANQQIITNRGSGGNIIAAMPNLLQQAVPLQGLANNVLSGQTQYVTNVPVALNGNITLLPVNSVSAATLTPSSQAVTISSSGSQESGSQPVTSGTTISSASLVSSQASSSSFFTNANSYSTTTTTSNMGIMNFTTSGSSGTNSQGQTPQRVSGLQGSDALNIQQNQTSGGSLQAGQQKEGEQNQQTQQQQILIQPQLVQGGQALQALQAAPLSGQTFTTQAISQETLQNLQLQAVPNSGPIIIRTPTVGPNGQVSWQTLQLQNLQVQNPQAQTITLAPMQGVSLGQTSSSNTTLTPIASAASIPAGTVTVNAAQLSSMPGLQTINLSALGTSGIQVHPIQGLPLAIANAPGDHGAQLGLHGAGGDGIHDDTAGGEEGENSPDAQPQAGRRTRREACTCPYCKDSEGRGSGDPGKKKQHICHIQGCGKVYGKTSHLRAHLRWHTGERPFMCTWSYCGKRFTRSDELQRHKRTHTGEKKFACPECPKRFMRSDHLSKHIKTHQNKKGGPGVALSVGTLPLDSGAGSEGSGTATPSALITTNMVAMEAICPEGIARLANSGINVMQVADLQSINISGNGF
Chain of Paired box protein Pax-6 (Homo sapiens) (P26367 whole entry, looked up): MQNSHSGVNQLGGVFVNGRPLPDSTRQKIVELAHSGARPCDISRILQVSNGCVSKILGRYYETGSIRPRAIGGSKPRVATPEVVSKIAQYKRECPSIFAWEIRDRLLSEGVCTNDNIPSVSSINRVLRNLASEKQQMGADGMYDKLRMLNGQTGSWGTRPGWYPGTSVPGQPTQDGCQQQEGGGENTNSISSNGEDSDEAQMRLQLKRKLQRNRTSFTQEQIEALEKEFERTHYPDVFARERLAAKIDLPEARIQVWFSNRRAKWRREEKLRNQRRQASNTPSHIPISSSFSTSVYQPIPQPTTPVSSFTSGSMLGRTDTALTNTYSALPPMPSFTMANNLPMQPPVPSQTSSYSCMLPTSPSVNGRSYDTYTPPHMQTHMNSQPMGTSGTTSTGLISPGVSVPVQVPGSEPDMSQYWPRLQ
Chain of Hepatocyte nuclear factor 6 (Homo sapiens) (Q9UBC0 whole entry, looked up, the tested form may be a part): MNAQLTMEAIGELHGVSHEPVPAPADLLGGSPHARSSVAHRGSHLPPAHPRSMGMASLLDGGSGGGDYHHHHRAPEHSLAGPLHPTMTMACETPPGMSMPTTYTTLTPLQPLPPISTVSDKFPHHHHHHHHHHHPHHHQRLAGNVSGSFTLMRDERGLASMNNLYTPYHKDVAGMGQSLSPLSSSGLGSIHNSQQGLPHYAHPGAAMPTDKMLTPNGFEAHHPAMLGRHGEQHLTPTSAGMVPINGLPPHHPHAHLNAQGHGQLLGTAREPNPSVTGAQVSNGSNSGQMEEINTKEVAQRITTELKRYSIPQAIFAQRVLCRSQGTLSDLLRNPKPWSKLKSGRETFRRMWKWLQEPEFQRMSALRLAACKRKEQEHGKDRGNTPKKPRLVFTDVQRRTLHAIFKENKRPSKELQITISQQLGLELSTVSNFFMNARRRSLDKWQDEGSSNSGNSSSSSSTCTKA
Chain of Signal transducer and activator of transcription 3 (Homo sapiens) (P40763 whole entry, looked up): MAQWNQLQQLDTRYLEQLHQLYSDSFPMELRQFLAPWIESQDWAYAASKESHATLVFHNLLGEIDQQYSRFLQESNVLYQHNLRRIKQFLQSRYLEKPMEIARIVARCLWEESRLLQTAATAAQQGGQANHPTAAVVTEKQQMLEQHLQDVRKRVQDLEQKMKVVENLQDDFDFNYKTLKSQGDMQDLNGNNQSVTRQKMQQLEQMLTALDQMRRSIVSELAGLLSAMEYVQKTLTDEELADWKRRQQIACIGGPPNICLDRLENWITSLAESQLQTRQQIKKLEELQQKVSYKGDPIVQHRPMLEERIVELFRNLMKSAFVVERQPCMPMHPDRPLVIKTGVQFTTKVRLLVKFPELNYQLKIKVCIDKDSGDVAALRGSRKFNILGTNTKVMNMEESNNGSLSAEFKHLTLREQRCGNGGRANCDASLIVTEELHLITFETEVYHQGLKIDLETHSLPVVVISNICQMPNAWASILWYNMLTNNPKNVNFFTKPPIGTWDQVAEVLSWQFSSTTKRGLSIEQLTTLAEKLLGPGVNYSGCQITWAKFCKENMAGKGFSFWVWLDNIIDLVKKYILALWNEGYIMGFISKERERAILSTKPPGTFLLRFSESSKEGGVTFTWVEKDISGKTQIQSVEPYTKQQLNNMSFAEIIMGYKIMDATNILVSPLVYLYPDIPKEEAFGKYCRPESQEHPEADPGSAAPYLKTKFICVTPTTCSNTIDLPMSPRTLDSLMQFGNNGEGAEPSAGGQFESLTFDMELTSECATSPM
Chain of Hypoxia-inducible factor 1-alpha (Homo sapiens) (Q16665 whole entry, looked up): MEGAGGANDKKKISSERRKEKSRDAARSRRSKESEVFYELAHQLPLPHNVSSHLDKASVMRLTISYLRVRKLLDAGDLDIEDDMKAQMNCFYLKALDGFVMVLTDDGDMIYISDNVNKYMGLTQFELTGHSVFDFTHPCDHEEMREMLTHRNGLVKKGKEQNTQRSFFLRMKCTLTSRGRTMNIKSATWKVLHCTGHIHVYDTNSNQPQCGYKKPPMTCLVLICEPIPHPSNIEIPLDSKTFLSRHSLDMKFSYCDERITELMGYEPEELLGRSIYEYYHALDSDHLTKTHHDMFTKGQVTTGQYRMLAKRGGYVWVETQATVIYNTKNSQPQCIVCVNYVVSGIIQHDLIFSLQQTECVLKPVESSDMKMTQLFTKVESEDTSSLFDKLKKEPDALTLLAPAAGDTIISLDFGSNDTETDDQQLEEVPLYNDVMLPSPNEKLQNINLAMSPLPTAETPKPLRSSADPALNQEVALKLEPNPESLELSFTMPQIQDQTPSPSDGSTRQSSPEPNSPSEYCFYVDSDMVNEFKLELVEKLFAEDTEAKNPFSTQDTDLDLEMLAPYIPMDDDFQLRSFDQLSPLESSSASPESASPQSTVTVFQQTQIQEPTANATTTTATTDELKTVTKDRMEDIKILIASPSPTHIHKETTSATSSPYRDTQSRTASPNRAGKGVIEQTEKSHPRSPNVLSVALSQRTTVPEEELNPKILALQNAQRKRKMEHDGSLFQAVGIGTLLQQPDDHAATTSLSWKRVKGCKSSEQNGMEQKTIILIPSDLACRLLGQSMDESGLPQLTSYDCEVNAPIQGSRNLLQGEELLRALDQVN

For the compound `CC1COC(=O)O1` (stereo not drawn), the result in assay [1], in [2], in assay [3], in assay [4], in assay [5] and in [6] was inactive. The result in assay [7], in assay [8], in [9], in assay [10], in assay [11] and in [13] was inactive. Besides, the compound was classed as inactive in assay [14], in assay [15], in assay [16], in assay [17], in [18] and in [19]. The AC50 in [12] is 40.3 µM (active).

In the case of `[Cl][Dy]([Cl])[Cl]`, the result in [1], in assay [2], in assay [3], in assay [5], in assay [6] and in [20] was inactive. Besides, the compound was called inactive in assay [8], in assay [9], in assay [10], in assay [11], in [12] and in assay [14]. Besides, the outcome in assay [15], in assay [17], in assay [18] and in [19] was inactive.

Turning to `CCCCCCOC(C)=O`, the compound was called inactive in assay [1], in [2], in assay [3], in [4], in assay [5] and in assay [6]. The compound was classed as inactive in assay [7], in assay [9], in assay [10], in [11], in assay [12] and in [13]. Moreover, the compound was classed as inactive in [15], in assay [16], in [17], in [18] and in assay [19].

Take `CCC(C)(C)c1cc(O)c(C(C)(C)CC)cc1O`: the AC50 was 6.82 µM (active) in [1]; 24.2 µM (active) in [2]; 24.8 µM (active) in assay [3]; 20.2 µM (active) in assay [4]; 30 µM (active) in [7]; 49.3 µM (active) in assay [8]. Further, the AC50 in assay [9] is 16.2 µM (active); in [11] it was 68.9 µM (active); in assay [15], 100 µM (active); in assay [16], 4.19 µM (active); in assay [17], 4.61 µM (active). Moreover, the call in [5], in assay [6], in [12], in [14] and in assay [19] was inactive.
